Assay outcomes as filed in PubChem BioAssay.
Compounds with a hit are over-represented: about 1.5% of the library has one in this group of screens.
IL2 activator – qHTS of IL-2 Activators; activation, % (series mostly up to about 46 µM); hit rate 0.065% among 360,000; IL-2 activation reporter assay, cell-based qHTS; stimulated with anti-CD3/CD4/CD28 beads; in transgenic mouse T cells; AID 652025, 2013; in the data active = activation above about 50%; inconclusive = mostly about 30% to 49%; note: 0% is about no effect
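EGFP and DsRed fluorescence is measured by plate cytometry in unstimulated transgenic mouse T cells exposed to compound for 60 minutes, then stimulated 18 hours at 37 degrees C with anti-CD3/anti-CD4 beads plus anti-CD28.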
mIDH1 inhibitor – qHTS for Inhibitors of mutant isocitrate dehydrogenase 1 (IDH1): qHTS; Isocitrate dehydrogenase [NADP] cytoplasmic (Homo sapiens), O75874; IDH1-R132H enzyme, NADPH consumption, diaphorase/resazurin fluorescence; Potency, µM (top dose mostly 76.6 µM), for inactives: top-dose activity change, negative = inhibition, actives largely listed as inhibitors; hit rate 0.093% among 390,000; AID 602179, 2012; note: potency is the fitted concentration of half-maximal effect; % is set by controls: 0 for no effect and ±100 for the full control effect; nearly all actives have a fitted effect of over 65% in size
Target sequence (O75874 whole entry R132H, stated change not applied): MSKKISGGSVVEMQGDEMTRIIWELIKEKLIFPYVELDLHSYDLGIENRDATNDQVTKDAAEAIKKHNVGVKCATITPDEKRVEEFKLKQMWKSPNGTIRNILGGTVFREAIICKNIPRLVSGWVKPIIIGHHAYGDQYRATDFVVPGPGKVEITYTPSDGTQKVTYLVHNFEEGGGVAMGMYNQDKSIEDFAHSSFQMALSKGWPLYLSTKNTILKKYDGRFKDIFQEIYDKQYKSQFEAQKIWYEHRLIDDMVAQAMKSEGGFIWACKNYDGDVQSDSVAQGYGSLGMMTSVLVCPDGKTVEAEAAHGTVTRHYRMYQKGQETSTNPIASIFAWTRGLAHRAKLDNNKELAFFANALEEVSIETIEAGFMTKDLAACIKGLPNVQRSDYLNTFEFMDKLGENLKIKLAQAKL
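IDH1-R132H (0.5 ug/mL) preincubated 30 min with compound, then NADPH (0.016 mM) and alpha-KG (2 mM) added; 80 min at RT, pH 7.5. Remaining NADPH coupled via diaphorase/resazurin to fluorescence (540/590 nm); concentration-response curves normalized to no-enzyme control.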
gsp ag – qHTS for Agonist of gsp, the Etiologic Mutation Responsible for Fibrous Dysplasia/McCune-Albright Syndrome: qHTS; gsp mutant cells, cAMP HTRF, 30 min; Potency, µM (top dose mostly 76.9 µM), inactives show at the top dose activation (cAMP increase), hits mostly activators; hit rate 0.13% among 340,000; AID 624287, 2012; active = well fitted activation curve with a large enough effect; inconclusive = small, poorly fitted or top-dose-only effect, or another doubt; inactive = no such curve, though single readings can be large or run the other way; cell line not stated here;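 note: phosphodiesterase inhibitor Ro 20-1724 added with compounds to block cAMP breakdown; potency is the fitted concentration of half-maximal effect; nearly all actives have a fitted effect of over 60% in size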
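Cells in DMEM/10% FBS with G418 were pretreated with compounds in DMSO plus […] (300 uM stock) for 30 min at 37C. cAMP was measured by HTRF (cAMP-d2 plus anti-cAMP antibody-K) after 30 min at room temperature.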
gsp antagonist – qHTS for Antagonists of gsp, the Etiologic Mutation Responsible for Fibrous Dysplasia/McCune-Albright Syndrome: qHTS; gsp-mutant cells, cAMP HTRF, 30 min; Potency, µM (series often up to 76.9 µM), inactives show at the highest dose activity change, negative = inhibition, most hits filed as inhibitors; hit rate 0.4% among 340,000; AID 624288, 2012; calls by dose curve; cell line not stated here;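 note: intracellular cAMP measured with PDE inhibitor Ro 20-1724 present during compound exposure; potency is the fitted concentration of half-maximal effect; % is set by controls: 0 for no effect and ±100 for the full control effect; nearly all actives have a fitted effect of over 65% in size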
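Cells in G418 medium, seeded 16-24 h, 37C; buffer exchange to DPBS + 1 mM CaCl2, 0.5 mM MgCl2, 0.05% BSA; cpds in DMSO + […] (300 uM stock), 30 min 37C; HTRF cAMP detection.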
BRCA1 expr up – qHTS Assay to Identify Small Molecule Activators of BRCA1 Expression; MCF7-BRCA1-FFLuc reporter, luminescence, 48 h; response scale: scaled: vehicle 0%, 10 µM genistein 100%; Potency, µM (highest dose often 46.1 µM), for the others: at the highest dose activation, usual class: activators; hit rate 1.1% among 380,000; AID 624202, 2012; note: potency is the fitted concentration of half-maximal effect; nearly all actives have a fitted effect of over 80% in size
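First, MCF7-BRCA1-FFLuc cells (2000/well) attach for 2 h; next, compounds are pin-added and incubated 48 h at 37 °C; finally, luciferase reagent is added and luminescence read after 15 min.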
An asterisk follows results filed as active; ? = inconclusive; . = not tested or not shown; [ ] = another dose, or the depositor's remark. Unless noted, calls come from the whole dose curve; as a rule, active = well fitted curve in the direction sought with a large enough effect; inconclusive = small, poorly fitted or top-dose-only effect, or another doubt; inactive = no such curve, though single readings can be large; an effect the other way counts as inactive or inconclusive.

SMILES	IL2 activator	mIDH1 inhibitor	gsp ag	gsp antagonist	BRCA1 expr up
COc1ccc(C(c2c(C)n(C)n(-c3ccccc3)c2=O)c2c(C)n(C)n(-c3ccccc3)c2=O)c(OC)c1OC	-0.3	0.0%	-11.3%[15.4 µM]	-11.2%	-23.8%
CC(=O)Nc1scc(-c2ccccc2)[n+]1-c1ccc(C)cc1	-1.0	25.6%	41.3%	50.1µM*	1.9%
O=C(N/N=C/c1ccc2c(c1)OCO2)c1ccc(Br)o1	-3.1	1.9%	22.0%	-22.7%	5.62µM*
CSC12CCCN(CCC(C(C)(C)C)C1)C2=O (configuration not stated)	0.3	.	.	.	24.0%
COc1cccc(N2CCN(c3cnc4ccccc4n3)CC2)c1	-1.7	8.1%	15.0%[15.4 µM]	44.7µM*	2µM*
O=C(NCc1ccc(Cl)cc1)c1ccc2c(c1)N(Cc1ccccc1F)C(=O)c1ccccc1S2=O (configuration not stated)	.	19.0%	.	.	-39.0%
CN(C)S(=O)(=O)N(CC(=O)NCCSCc1c(F)cccc1Cl)c1ccccc1	.	4.1%	.	.	-9.2%
Cc1cccc(CNC(=O)c2ccc3nc(Cc4ccccc4F)oc3c2)n1	-1.2	0.5%	-57.2%	-6.5%	12.6µM*
O=[N+]([O-])c1ccc(COc2ccccc2/C=N/O)cc1	-0.3	1.7%	-27.9%	-12.0%	10µM*
Cc1cc(/C=N/NC(=O)c2ccc(O)cc2)c(C)n1C1CC1	0.4	0.0%	-6.0%[15.4 µM]	-15.1%	16.0%
Cc1ccc2nc(SCC(=O)N3CCOCC3)[nH]c2c1	0.9	11.1%	?	14.4%	?
CC(=O)c1c(C)[nH]c(C(=O)OCC(=O)Nc2cc(Cl)ccc2[N+](=O)[O-])c1C	0.1	7.8%	?	35.5µM*	-52.1%
Cc1nnc(NC(=O)CSc2nccn2-c2cccc(Cl)c2)s1	.	0.0%	.	.	.
CCC(=O)N1N=C(c2ccc(NS(=O)(=O)c3ccccc3)cc2)CC1c1ccco1 (configuration not stated)	1.8	1.3%	5.1%	31.6µM*	-46.5%
CC1CCN(C(=O)CCc2nnc(-c3ccccc3)o2)CC1	-1.6	6.7%	2.3%[15.4 µM]	4.7%	12.6µM*
Cc1ccccc1Cn1c(=O)n(CCCCC(=O)NCCc2ccccc2)c(=O)c2ccccc21	.	5.3%	.	.	0.7%
Cc1ccc(NC(=O)Nc2ccc3c(c2)CCC3)cc1	-2.2	-9.8%	?	2.9%	3.98µM*
Cc1ccc2c(CN3CC(C)CC(C)C3)cc(=O)oc2c1 (configuration not stated)	-5.4	1.5%	8.1%[15.4 µM]	-36.5%	-32.1%
Cn1c(COc2ccccc2)nc2ccccc21	0.1	1.5%	-1.8%	-3.9%	10µM*
C=C(C)CSc1nc2sc3c(c2c(=O)n1CCCC)CCCC3	.	-12.5%	.	.	.
COC(=O)c1c(C)nsc1NC(=O)Oc1ccccc1	0.3	-8.5%	4.47µM*	8.0%	2.8%
CCN(Cc1cccc(S(=O)(=O)O)c1)c1ccc(C(=C2C=CC(=[N+](CC)Cc3cccc(S(=O)(=O)O)c3)C=C2)c2ccc(O)cc2S(=O)(=O)O)cc1	.	.	.	.	-45.7%
Cc1cc(-c2ccc(F)cc2)nc2cc(C(N)=O)nn12	0.3	-1.5%	?	-2.3%	0.0%
CCC(=O)N1CCc2cc(Br)cc(S(=O)(=O)N3CCN(c4ccccc4OC)CC3)c21	.	-5.6%	.	.	16.1%
Fc1ccc(-c2nc3ccc(Br)cn3c2Cc2ccccc2C(F)(F)F)cc1	-0.6	.	.	.	-37.1%
SMILES	IL2 activator	mIDH1 inhibitor	gsp ag	gsp antagonist	BRCA1 expr up
CC(=O)NC(Cc1ccc(Cl)cc1)C(=O)NCC(N)C(=O)c1ccccc1 (configuration not stated)	.	.	.	.	-60.7%
COc1ccc(Oc2nc3c(c(=O)n(C)c(=O)n3C)n2Cc2ccc(Cl)cc2Cl)cc1	.	-23.1%	.	.	.
COc1ccccc1-n1cnc2sc(-c3ccccc3)cc2c1=O	-0.3	3.3%	-7.0%	-1.0%	46.9%
CCOC(=O)c1cc(-c2ccc(/C=N\n3cnnc3)o2)ccc1Cl	-0.3	0.1%	0.0%	-3.2%	0.4%
Cc1ccc(C(=O)Nc2ccc(N3CCN(C)CC3)cc2)cc1	1.2	7.0%	-6.2%	-8.8%	1.26µM*
CCc1ccc(-n2c(SCC(=O)NC(C)CC)nc3n[nH]c(C)c3c2=N)cc1 (configuration not stated)	.	0.0%	.	.	.
CSc1ccccc1OCc1cc(C(=O)N2CCSCC2)no1	0.2	-0.1%	6.4%	-0.7%	4.47µM*
COc1ccc(-c2nc(C(=O)NCC3CCCO3)cc3c2[nH]c2ccccc23)cc1 (configuration not stated)	-0.8	-4.3%	.	28.2µM*	-73.2%
Cc1ccc(C(=O)NCCc2c[nH]c3ccccc23)s1	-0.9	5.2%	-7.9%[15.4 µM]	-8.4%	3.16µM*
CCN(CC)C(=O)CCCSc1nnc(Nc2ccccc2F)s1	1.0	22.3%	-16.0%	-2.2%	4.47µM*
O=C(COc1ccccc1[N+](=O)[O-])Nc1ccc2c(c1)OCO2	-1.1	2.1%	-0.9%	-6.1%	10µM*
CCOC(=O)c1ccc(-c2ccc(/C=C(\C#N)C(=O)NCc3cccs3)o2)cc1	60.9*	4.7%	?	10.3%	11.6%
COc1ccc(-c2cc(C)no2)cc1S(=O)(=O)NCc1cccs1	.	6.7%	.	.	.
CSCc1ccc(C(=O)Nc2ccc(C(N)=O)cc2)cc1	0.1	-6.0%	-61.5%	-2.9%	5.62µM*
Cn1cnnc1Sc1nc2c(c(=O)n(C)c(=O)n2C)n1C	0.4	0.0%	22.4µM*	10.0%	0.8%
Cc1cccc(Cn2cnc3c(sc4nc(C)cc(C)c43)c2=O)c1	-0.3	-0.7%	4.2%[15.4 µM]	6.0%	0.0%
O=C(CSc1cccc[n+]1[O-])Nc1cc2c(cc1Cl)C(=O)c1ccccc1C2=O	-1.2	5.7%	-8.5%	-7.8%	10µM*
Cc1cc(C)cc(NC(=O)COC(=O)c2n[nH]c3ccccc23)c1	-1.7	1.1%	-24.9%[15.4 µM]	10µM*	78.0%
CCn1c2ccccc2c2cc(/C=N/NC(=O)c3ccc(O)cc3)ccc21	-4.2	6.2%	-21.3%[15.4 µM]	28.2µM*	-84.1%
CCn1c(=N)c(S(=O)(=O)c2ccccc2)cc2c(=O)n3ccccc3nc21	-4.6	-0.1%	9.9%[15.4 µM]	2.8%	12.7%
N/C(=N\OC(=O)COc1ccc(Cl)cc1Cl)c1cccnc1	-0.3	3.0%	8.2%	7.4%	7.94µM*
Cc1c(C(=O)OCc2ccccc2)[nH]c2c1C(=O)CC(c1ccc(N(C)C)cc1)C2 (configuration not stated)	.	-7.4%	.	.	.
O=C(Nc1nccs1)c1ccc(COc2ccccc2)o1	-0.3	1.5%	1.6%[15.4 µM]	-17.4%	5.62µM*
CCc1ccc2c(COC(=O)c3n[nH]c4ccccc34)cc(=O)oc2c1	-1.4	3.7%	12.0%	-15.9%	-2.0%
